The values below come from PubChem BioAssay AID585 (National Center for Advancing Translational Sciences (NCATS), 2007).

The campaign covered roughly 71,000 compounds. About 1,300 (1.8%) were called active. Calls follow the shape of the full dose curve. The list comes from a sample in which actives are over-represented; it also holds similar structures and randomly drawn compounds. Where a call stands in place of a potency, no number is given.
Potency is read from the fitted curve at half-maximal effect.

The target of this test is Beta-lactamase (Escherichia coli (strain K12)) (UniProt P00811). Kind of test: Promiscuous and Specific Inhibitors of AmpC Beta-Lactamase (assay without detergent). As to conditions: AmpC nitrocefin hydrolysis, absorbance 480 nm, no detergent; series mostly up to 28.7 µM. As for the experimental part: NIH Molecular Libraries Screening Centers Network [MLSCN]
Chain of Beta-lactamase (Escherichia coli (strain K12)) (P00811 whole entry, looked up): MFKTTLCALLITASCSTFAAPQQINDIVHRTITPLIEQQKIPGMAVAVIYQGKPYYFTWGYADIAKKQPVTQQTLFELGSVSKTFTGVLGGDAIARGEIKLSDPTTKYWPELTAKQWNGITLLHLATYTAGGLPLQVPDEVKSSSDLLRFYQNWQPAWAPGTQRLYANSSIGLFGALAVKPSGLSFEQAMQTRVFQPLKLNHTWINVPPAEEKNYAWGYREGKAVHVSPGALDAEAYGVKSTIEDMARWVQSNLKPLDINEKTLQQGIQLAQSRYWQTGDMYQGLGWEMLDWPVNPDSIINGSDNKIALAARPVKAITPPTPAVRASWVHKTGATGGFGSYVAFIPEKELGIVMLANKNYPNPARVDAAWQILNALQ
NIH Chemical Genomics Center [NCGC]
PI Name: Shoichet, Brian K.
This aggregation profiling approach exploits the sensitivity of aggregate formation to detergent. Inhibition of b-lactamase is measured in the presence and absence of 0.01% Triton X-100. See Pubchem assay "Promiscuous and Specific Inhibitors of AmpC Beta-Lactamase (assay with detergent)" for related screen. Compounds that inhibit only in the absence of detergent are considered likely promiscuous aggregators.
A screen of 1,030 compounds was performed in Brian Shoichet's lab in 96-well format. AmpC activity was measured by following the absorbance at 480 nm. Nitrocefin is a chromogenic substrate: while nitrocefin is yellow (lmax 390 nm), the product of its hydrolysis is red (lmax 486 nm, 17,000 M-1). AmpC beta lactamase was provided by Brian Shoichet and Brian Feng, UCSF.
NCGC Assay Protocol Summary:
20 mM phosphate buffer, pH 7.0
Triton X-100: No Detergent screen: 0.0001%, Detergent screen: 0.01%.
Buffer in columns 3 and 4 as negative control (no enzyme).
5.3 nM AmpC in columns 1, 2, 5-48. Titration of UCSF compound 9 control (from 10 mM, then 1:2) pin-transferred to column 2. Column 1 is neutral (100% activity).
Six uL of reagents were dispensed to 1536-well Greiner black clear bottom plates. Compounds and controls (23 nL) were transferred via Kalypsys PinTool. The plates were incubated for 15 min at room temperature, and then 2 uL of 800 uM solution of nitrocefin was added to start the reaction. The plates were immediately transferred to and read every 20 seconds for 4 min on ViewLux (Perkin-Elmer) High-throughput CCD imager using 480 nm absorbance protocol. During dispense, reagent bottles were kept submerged into 4 deg C water bath.
Keywords: NIH Roadmap, MLSCN, MLI, MLSMR, qHTS, NCGC, AmpC Beta-Lactamase, Aggregation.
For the compound `COc1cc(C[C@H](C)N)c(OC)cc1I`, the Potency entry was “inactive”.

For the compound `CC(C)C[C@@H](CC(=O)N[C@@H](CCC(=O)O)CC(=O)O)NC(=O)[C@@H]1CCCC[C@H]1NC(=O)C[C@@H](NC(=O)C[C@H](Cc1c[nH]c2ccccc12)NC(=O)[C@@H]1CCCC[C@H]1N)C(C)C`, the Potency result is “inactive”.

For `COc1ccc(C2CC(c3ccc(C)cc3)Nc3ncnn32)cc1` (stereo not drawn), the Potency result is “inactive”.

Take `CCOC(=O)N1CCN(C(=O)C2CC(c3ccc(F)cc3)=NO2)CC1` (stereo not drawn): the Potency was 3.98 µM [single pt active] (active).

With `Fc1cccc(/C=N\N=C/c2cccc(F)c2)c1`, the Potency entry is “inactive”.

Regarding `COc1ccc2c(c1)OC(O)(C(F)(F)C(F)F)CC2=O` (stereo not drawn), the Potency result is “inactive”.

With `O=C(NCc1ccco1)c1cc(-c2cccnc2)nc2ccc(Cl)cc12`, the Potency entry is “inactive”.

Consider `Cc1ccc(OCC(=O)Nc2ccc(-c3nnc(-c4ccco4)o3)cc2)cc1`, for which the Potency entry was “inactive”.

Consider `CCOc1ccc(-n2c(SC(C)C(=O)OC)nc3c(c2=O)SCC3)cc1` (stereo not drawn), for which the Potency result is “inactive”.

`CCc1nnc(NC(=O)CSc2nnc(COc3ccc(C#N)cc3)n2-c2ccccc2)s1`: the Potency result was “inactive”.

On to `O=C(NCc1ccco1)c1nc2ncccn2n1`, for which the Potency entry was “inactive”.

Regarding `O=CN1CCN(C2CC(=O)N(c3ccc4c(c3)OCO4)C2=O)CC1` (stereo not drawn), the Potency entry is “inactive”.

Consider `CCOC(=O)N1CCC(NC(=O)c2cnn3ccccc23)CC1`, for which the Potency is 3.98 µM [single pt active] (active).

For `C=CCSc1nnc(Cn2c(=O)sc3ccccc32)n1C`, the Potency is 3.98 µM [single pt active] (active).

Consider `CC1(C)C(=O)Nc2ccccc2N1C(=O)COC(=O)Cn1cnc2ccccc2c1=O`, for which the Potency result is “inactive”.

For `C=CCn1c(C)cc(C(=O)CN2C(=O)c3ccccc3C2=O)c1C`, the Potency result is “inactive”.

Regarding `Cc1noc(C)c1C(=O)NC(C)c1ccc2c(c1)OCO2` (stereo not drawn), the Potency result was “inactive”.

As to `O=C(Nc1nncs1)c1ccccc1NS(=O)(=O)c1cccs1`, the Potency result was “inactive”.

Consider `C[N+]1(C)C2CC(OC(=O)C(CO)c3ccccc3)CC1[C@@H]1O[C@H]21` (stereo partly drawn), for which the Potency result is “inactive”.

Consider `COc1ccccc1N1CCN(C(=O)c2cc3c(-c4ccc(Cl)cc4)nn(C)c3s2)CC1`, for which the Potency result was “inactive”.

For the compound `COc1cccc(Nc2nnc(SCC(=O)N3CC(C)OC(C)C3)s2)c1` (stereo not drawn), the Potency result was “inactive”.

Turning to `Cc1ccc(NC(=O)C2CCCN(S(=O)(=O)c3c(C)noc3C)C2)c(C)c1` (stereo not drawn), the Potency result was “inactive”.

With `COc1cccc(NC(=O)C2CCCN2C(=O)OCc2ccccc2)c1` (stereo not drawn), the Potency entry was “inactive”.

As for `CCN(CC)C(=O)CSc1nnc(-c2cccc(OC)c2)o1`, the Potency entry was “inactive”.

Turning to `COCc1cc(C)nc(SCC(=O)Nc2cccc(C)c2)c1C#N`, the Potency result is “inactive”.

Consider `CCOc1ccc(OCC)c(NC(=O)C2CCN(S(=O)(=O)c3c(C)noc3C)CC2)c1`, for which the Potency entry was “inactive”.

Regarding `CC1CCCC(C)N1CCCNC(=O)c1cc2c(=O)n(C)c3ccccc3c2n1C` (stereo not drawn), the Potency was 3.16 µM [single pt active] (active).

In the case of `Cn1c(C(=O)NCCCN2CCN(c3cccc(Cl)c3)CC2)cc2c(=O)n(C)c3ccccc3c21`, the Potency was 3.98 µM [single pt active] (active).

Take `Nc1c(C(=O)NCc2ccccc2)nnn1Cc1cccc(Cl)c1`: the Potency entry was “inactive”.

As to `CC1CCN(c2oc(-c3ccccc3F)nc2C#N)CC1`, the Potency entry is “inactive”.

For the compound `CC(Sc1sc(=S)sc1SC(C)C(=O)O)C(=O)O` (stereo not drawn), the Potency result was “inactive”.

As to `CN1CCC2(CC1)NC(=O)NC2=O`, the Potency result is “inactive”.

For the compound `Cc1ccc(C2CC(c3cccc(C)c3)n3nc(N)nc3N2)cc1` (stereo not drawn), the Potency is 3.98 µM [single pt active] (active).

Take `CCOC(=O)N1CCN(C(=O)c2cc3c(-c4ccc(Cl)cc4)nn(C)c3s2)CC1`: the Potency is 2.51 µM [single pt active] (active).

Consider `O=C(CN1C(=O)C2C3C=CC(C3)C2C1=O)NCCc1ccccc1Cl` (stereo not drawn), for which the Potency entry was “inactive”.

Consider `O=C(CSc1nc2cc3c(cc2c(=O)n1CCC1=CCCCC1)OCO3)NCc1ccco1`, for which the Potency is 12.6 µM (active).

In the case of `CCOc1ccc(CN(Cc2ccco2)C(c2cccs2)c2nnnn2C(C)(C)C)cc1` (stereo not drawn), the Potency entry was “inactive”.

On to `COc1cccc(-c2nn(C)c3sc(C(=O)N4CCN(c5ccccc5)CC4)cc23)c1`, for which the Potency entry is “inactive”.

Take `COc1cccc(NC(=O)Nc2nnc(N3CCCCC3C)s2)c1` (stereo not drawn): the Potency was 2.51 µM [single pt active] (active).

For `CC1=C2C(=O)OC(c3ccoc3)C2(C)CCC1` (stereo not drawn), the Potency result was “inactive”.

`O=C1CC2(CCCCC2)Oc2ccc(OCC(=O)N3CCOCC3)cc21`: the Potency result is “inactive”.

As for `O=C(COC(=O)c1ccccc1C(=O)c1ccccc1)c1ccco1`, the Potency entry is “inactive”.

`CS(=O)(=O)N1CCC2(CC1)CN(Cc1cc(C(F)(F)F)cc(C(F)(F)F)c1)C2`: the Potency result is “inactive”.

Turning to `CCOC(=O)N1CCC(C(N)=O)CC1`, the Potency result is “inactive”.

On to `C=CCNC(=O)C1CC=CCC1C(=O)O` (stereo not drawn), for which the Potency entry is “inactive”.

On to `O=C(O)c1c(Br)c(Br)c(Br)c(Br)c1C1c2ccc(O)cc2Oc2cc(O)ccc21`, for which the Potency was 0.158 µM (active).

Take `CCOC(=O)NCc1ccc2c(c1)OCO2`: the Potency entry is “inactive”.

For `CCOC(=O)c1sc(=S)n2c1[nH]c(=O)c1ccc(C(=O)OC)cc12`, the Potency is 12.6 µM (active).

`Cc1ccccc1CSc1nnc(Cn2c(=O)sc3ccccc32)n1C`: the Potency result is “inactive”.

For `Cc1nc2ccc(S(=O)(=O)NC(C(=O)N3CCCCCC3)C(C)C)cc2s1` (stereo not drawn), the Potency is 3.98 µM [single pt active] (active).

With `Cc1cc(N2C(=O)C(=O)/C(=C(/O)c3ccc(Cl)cc3)C2c2cccc(Br)c2)no1` (stereo not drawn), the Potency entry is “inactive”.

Take `c1ccc(CCN2CCN=C2Cc2ccccc2)cc1`: the activity change, negative = inhibition is 13.3% [at 5.75 µM] (inactive).

Consider `COc1ccc(CC(=O)Nc2ccc(-c3nnc(-c4ccccc4)o3)cc2)cc1`, for which the Potency result was “inactive”.

Take `CCOc1ccc(Cn2nnc(C(=O)Nc3ccc(OC)cc3OC)c2N)cc1`: the Potency result was “inactive”.

Regarding `CCCc1nnc(NC(=O)CN2C(=O)c3ccccc3S2(=O)=O)s1`, the Potency result was “inactive”.

On to `O=C(CCN1C(=O)C2C3C=CC(C3)C2C1=O)Nc1ccccc1F` (stereo not drawn), for which the Potency entry was “inactive”.

Regarding `Clc1ccc(C2CC(c3cccs3)n3ncnc3N2)cc1Cl` (stereo not drawn), the Potency result was “inactive”.

For `Cc1ccc(C(=O)OCC(=O)NCc2ccc3c(c2)OCO3)s1`, the Potency entry was “inactive”.

With `COC(=O)c1sc(NC(=O)c2ccc(OC)cc2OC)nc1C`, the Potency entry was “inactive”.

Consider `Cc1cc(NS(=O)(=O)c2ccccc2)no1`, for which the Potency was 3.98 µM [single pt active] (active).

Turning to `Cc1cccc(CSc2nnc(Cn3c(=O)sc4ccccc43)n2C)c1`, the Potency result is “inactive”.

For the compound `COc1ccc(C(CNC(=O)c2cccnc2SC)N2CCOCC2)cc1` (stereo not drawn), the Potency entry was “inactive”.

Regarding `O=C(CN1C(=O)c2ccccc2S1(=O)=O)N1CCc2ccccc21`, the Potency entry is “inactive”.
